PubChem BioAssay AID1159580 (chemical genetic matrix, 2015)
Where “and” joins values, the source holds several entries; their conditions need not be identical. Identical values can stand only once. The campaign covered roughly 5,500 compounds. About 2,000 (36%) were called active. Not shown: some 18% with an inconclusive outcome. No stated cut-off is given here; in the data, active means normalized growth mostly below about 0.91 (no sharp cut-off); inconclusive means no clear call, values can overlap the other calls; inactive means mostly above about 0.92. Some of the results follow.

Assay: chemical genetic growth profiling, strain panel (AID 1159580);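 further: tested at 20 µM; growth read once vehicle control cultures reached saturation at 30 °C; 1 = growth at the plate median or of vehicle wells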
Details: S. cerevisiae deletion strains, growth OD

Measured: normalized growth

CC1(C)C(=O)[C@@H]2C[C@@]3(O)C4=CC(=O)O[C@@H](c5ccoc5)[C@]4(C)CCC3[C@@](C)(C2=O)[C@H]1CC(=O)O (stereo partly specified)
inactive: locus YAL021C, strain ccr4, stronger effect = lower value 0.988 | locus YAL026C, strain drs2, stronger effect = lower value 1.02 | locus YAL030W, strain snc1, stronger effect = lower value 0.997 | locus YBL061C, strain skt5, stronger effect = lower value 1.01 | locus YBR009C, strain hhf1, stronger effect = lower value 1 | locus YBR021W, strain FUR4, stronger effect = lower value 1 | locus YBR023C, strain chs3, stronger effect = lower value 1.01 | locus YBR171W, strain sec66, stronger effect = lower value 1.01 | locus YBR229C, strain ROT2, stronger effect = lower value 1.01 | locus YBR231C, strain swc5, stronger effect = lower value 1.01 | locus YBR279W, strain paf1, stronger effect = lower value 1.01 | locus YCL011C, strain gbp2, stronger effect = lower value 1.02 | locus YCL016C, strain dcc1, stronger effect = lower value 1.01 | locus YCL029C, strain bik1, stronger effect = lower value 0.995 | locus YCL061C, strain MRC1, stronger effect = lower value 1 | locus YCL069W, strain vba3, stronger effect = lower value 1.01 | locus YCR088W, strain abp1, stronger effect = lower value 1 | locus YDL005C, strain med2, stronger effect = lower value 0.996 | locus YDL035C, strain GPR1, stronger effect = lower value 1.03 | locus YDL040C, strain nat1, stronger effect = lower value 0.991 | locus YDL074C, strain BRE1, stronger effect = lower value 1.02 | locus YDL101C, strain DUN1, stronger effect = lower value 1.01 | locus YDL185W, strain tfp1, stronger effect = lower value 0.995 | locus YDL192W, strain arf1, stronger effect = lower value 1 | locus YDR001C, strain nth1, stronger effect = lower value 1.01 | locus YDR069C, strain doa4, stronger effect = lower value 1.02 | locus YDR101C, strain arx1, stronger effect = lower value 0.993 | locus YDR137W, strain rgp1, stronger effect = lower value 1.04 | locus YDR150W, strain NUM1, stronger effect = lower value 1.01 | locus YDR159W, strain sac3, stronger effect = lower value 1.01 | locus YDR162C, strain NBP2, stronger effect = lower value 1.03 | locus YDR195W, strain ref2 0.972 | locus YDR297W, strain sur2, stronger effect = lower value 1.01 | locus YDR318W, strain mcm21, stronger effect = lower value 0.996 | locus YDR334W, strain swr1, stronger effect = lower value 1.01 | locus YDR335W, strain msn5, stronger effect = lower value 1.01 | locus YDR388W, stronger effect = lower value 0.967 | locus YDR392W, strain spt3, stronger effect = lower value 1.01 | locus YDR502C, strain sam2, stronger effect = lower value 0.991 | locus YEL003W, strain gim4, stronger effect = lower value 1.03 | locus YEL037C, strain rad23, stronger effect = lower value 1.01 | locus YEL061C, strain CIN8 (second series), stronger effect = lower value 1.02 | locus YEL061C, strain CIN8, stronger effect = lower value 1 | locus YER015W, strain faa2, stronger effect = lower value 1 | locus YER016W, strain bim1, stronger effect = lower value 1 | locus YER110C, stronger effect = lower value 0.984 | locus YER111C, strain swi4, stronger effect = lower value 1.01 | locus YER155C, strain BEM2 (second series), stronger effect = lower value 1.02 | locus YER155C, strain BEM2, stronger effect = lower value 1 | locus YER167W, strain BCK2, stronger effect = lower value 1 | locus YFR010W, strain ubp6, stronger effect = lower value 1.01 | locus YGL078C, strain dbp3, stronger effect = lower value 0.996 | locus YGL086W, strain mad1, stronger effect = lower value 1.01 | locus YGL167C, strain pmr1, stronger effect = lower value 1 | locus YGL173C, strain kem1, stronger effect = lower value 1.01 | locus YGL227W, strain vid30, stronger effect = lower value 0.998 | locus YGL240W, strain doc1, stronger effect = lower value 1.01 | locus YGL248W, strain PDE1, stronger effect = lower value 1 | locus YGL253W, strain hxk2, stronger effect = lower value 1.01 | locus YGR135W, strain pre9, stronger effect = lower value 0.997 | locus YGR252W, strain gcn5, stronger effect = lower value 1 | locus YHR013C, strain ard1, stronger effect = lower value 1.02 | locus YHR027C, strain rpn1, stronger effect = lower value 0.993 | locus YHR030C, strain SLT2, stronger effect = lower value 0.98 | locus YHR079C, strain IRE1 (second series), stronger effect = lower value 0.996 | locus YHR079C, strain IRE1, stronger effect = lower value 0.956 | locus YHR094C, strain hxt1, stronger effect = lower value 0.981 | locus YHR129C, strain ARP1, stronger effect = lower value 1 | locus YHR142W, strain chs7, stronger effect = lower value 1.02 | locus YHR200W, strain rpn10, stronger effect = lower value 0.988 | locus YIL066C, strain RNR3, stronger effect = lower value 1 | locus YIL073C, strain SPO22, stronger effect = lower value 1.05 | locus YIL125W, strain kgd1, stronger effect = lower value 0.994 | locus YIR030C, strain dcg1, stronger effect = lower value 0.993 | locus YJL092W, strain hpr5, stronger effect = lower value 1.01 | locus YJL095W, strain BCK1 (second series), stronger effect = lower value 1 | locus YJL095W, strain BCK1, stronger effect = lower value 1.02 and 0.973 | locus YJL115W, strain asf1, stronger effect = lower value 1.02 | locus YJL129C, strain trk1, stronger effect = lower value 0.998 | locus YJL134W, strain LCB3, stronger effect = lower value 1 | locus YJL154C, strain vps35, stronger effect = lower value 1 | locus YJL164C, strain tpk1, stronger effect = lower value 1.01 | locus YJL166W, strain qcr8, stronger effect = lower value 1.02 | locus YJL168C, strain set2, stronger effect = lower value 0.994 | locus YJL187C, strain SWE1 (second series), stronger effect = lower value 1.01 | locus YJL187C, strain SWE1, stronger effect = lower value 1.03
